Pf growth 96h – P. falciparum growth inhibition at 96 hour, primary screen for plastid delayed-death inhibitors; Potency, µM (doses to about 28.7 µM), without a hit: top-dose activity change, negative = inhibition, usual class: inhibitors; P. falciparum luciferase reporter growth, 96 h; hit rate 6.9% among 320,000; further: potency means the concentration at half of the fitted maximal effect; on the % scale 0 is the no-effect control and ±100 the full control effect
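Luminescence readout: decreased luciferase signal marks inhibited growth of reporter-expressing P. falciparum in infected red cells (2% hematocrit, 0.05% parasitemia final), exposed to compound two generations (96 h, 37 C, 5% CO2).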
FBPA Giardia inh – blocks Giardia fructose-bisphosphate aldolase activity. A8B2U2. purified Giardia FBPA. Potency, µM (titrated, usually from 59.6 µM), without a hit: at the top dose activity, negative = inhibition, hits mostly inhibitors. hit rate 0.71% among 290,000; further: potency means the concentration at half of the fitted maximal effect; on the % scale 0 is the no-effect control and ±100 the full control effect; nearly all actives have a fitted effect of over 55% in size
Target sequence (A8B2U2 whole entry, looked up): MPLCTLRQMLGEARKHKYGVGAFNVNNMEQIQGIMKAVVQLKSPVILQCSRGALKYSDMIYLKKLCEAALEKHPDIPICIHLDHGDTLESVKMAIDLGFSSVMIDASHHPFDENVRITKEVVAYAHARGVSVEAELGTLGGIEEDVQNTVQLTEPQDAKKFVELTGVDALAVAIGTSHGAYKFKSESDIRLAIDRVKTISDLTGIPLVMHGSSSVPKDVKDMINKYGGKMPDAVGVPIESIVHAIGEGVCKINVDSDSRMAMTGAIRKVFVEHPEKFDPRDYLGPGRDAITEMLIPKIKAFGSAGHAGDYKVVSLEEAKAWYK
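40 nM FBPA preincubated 10 min at RT with compound (up to 57.5 uM final), then substrate plus GAPDH/TPI/NAD/arsenate coupling and diaphorase/resazurin added. Fluorescence read after 20 min at RT, 525/598 nm.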
CHX counter – counter-screen hit for Shiga toxin inhibitors, cycloheximide; cell reporter, cycloheximide protein synthesis inhibition counterscreen; hit rate 12% among 300,000; AID 2314; max response, %; in the data active means max response mostly above about 13%, no sharp cut-off; inactive means mostly below about 14%; further: read at 38.3 µM for the half of the compounds with a filed dose; 0% is about no effect
NS1 function inh – influenza NS1 inhibition | Potency, µM (titrated, usually from 46.1 µM), for the others: at the top dose activity, positive = more growth | hit rate 0.4% among 270,000 | AID 2326; calls by dose curve; further: potency means the concentration at half of the fitted maximal effect; actives are rising curves; nearly all actives have a fitted effect of over 50% in size
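Compounds were scored for reversing the slow growth caused by influenza A NS1 in S. cerevisiae, measured by optical density at 600 nm. Assay medium contained 2% galactose at pH 6.0; NS1-free yeast of the same strain were the positive control.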
Pf growth 48h – inhibits P. falciparum growth in the first generation, 48 h. P. falciparum luciferase growth in erythrocytes, 48 h. AID 504832. hit rate 5.9% among 310,000. Potency, µM (doses to about 28.7 µM), for inactives: top-dose activity change, negative = inhibition, hits mostly inhibitors; further: potency means the concentration at half of the fitted maximal effect; on the % scale 0 is the no-effect control and ±100 the full control effect
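First compound was added to culture medium, then infected red cells at 0.1% parasitemia and 2% hematocrit (final). After incubation at 37 C under 5% CO2, luciferase detection reagent was dispensed and light output recorded.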
Shiga inhibitor – inhibitors of Shiga toxin in Vero cells | inhibition, % at 38.7 µM | hit rate 9.2% among 290,000 | AID 2315 | Vero cells, Shiga toxin protein synthesis inhibition reporter; in the data active means inhibition mostly above about 28%, no sharp cut-off; inactive means mostly below about 43%; further: 0% is about no effect
* hit, by the source's call; i = inactive; u = inconclusive; x = not tested or not shown; + = active, no number; [ ] = dose if it differs, or a comment. Hits are enriched below; roughly 21% of the tested compounds scored in any of these assays. Unless noted, the call rests on the fitted dose curve; in most records, active means well fitted curve in the direction sought with a large enough effect; inconclusive means small, poorly fitted or top-dose-only effect, or another doubt; inactive means no such curve, though single readings can be large; an effect the other way counts as inactive or inconclusive.

SMILES	Pf growth 96h	FBPA Giardia inh	CHX counter	NS1 function inh	Pf growth 48h	Shiga inhibitor
Clc1ccc(-c2csc(=Nc3cccnc3)n2CCCn2ccnc2)cc1Cl	4.65µM*	17.1%	-7.1	-15.5%	11.7µM*	-13.4
Oc1ccc(C=Nc2ccccc2-c2nc3ccccc3[nH]2)c(O)c1	17.7%	-4.2%	13.1*	-10.2%	115.7%	51.5
COc1ccc(/C=C2\NC(=O)C(C=NCc3ccccc3)=C2O)cc1	-3.0%	0.5%	9.8	9.7%	u	27.7
COc1ccc(N2Cc3ccccc3C2=NC(=O)c2cncc(Br)c2)cc1	276.6%	-26.6%	40.2*	x	i	71.3*
CCN(CC)CCNc1cc(C)nc2c1C(=O)C(=O)C=C2N1CCCCC1	29.1%	1.99µM*	-2.1	0.3%	u	-16.3
COc1ccc(N2CCN(C(=O)CNC(=O)Cn3cnc4sc(C)c(C)c4c3=O)CC2)cc1	7.4%	3.0%	-1.7	-1.7%	8.0%	-3.6
O=C(O)c1ccc(/C=C/C(=O)c2ccc3c(c2)OCCCO3)cc1	102.5%	x	104.6*	-2.9%	54.0%	92.3*
O=C(CSc1ncnc2c1cnn2-c1ccccc1Cl)N1CCN(C(=O)c2ccco2)CC1	7.38µM*	3.0%	-5.9	-11.0%	-18.8%	-9.0
Nc1nnnn1/N=C/C=C/c1ccccc1	0.9%	4.0%	17.4*	-7.9%	32.6%	41.0
COc1ccc(C2N(C(C)=O)CCCN2S(=O)(=O)c2ccc(C)cc2)cc1 (stereo not drawn)	20.2%	x	-5.6	-8.3%	u	-10.2
O=C(NC1CCCCCC1)c1ccccc1-c1ccccc1	u	2.4%	-3.2	-1.2%	-22.5%	-8.4
Nc1nnnn1/N=C/C(Br)=C/c1ccccc1	-8.7%	-10.7%	68.4*	-63.1%	u	176.3*
COc1ccccc1N1CCN(C(=O)CCC(=O)Nc2nnc(C(C)C)s2)CC1	11.7µM*	x	-1.7	-5.2%	-5.2%	-7.5
COc1ccccc1OCc1ccc(C(=O)N2CCN(C(=O)c3ccco3)CC2)cc1	3.7%	0.3%	-5.8	11.6%	x	-8.5
O=C(Nc1nc(-c2ccc3c(c2)OCCO3)cs1)c1ccc(S(=O)(=O)N2CCCCC2)cc1	u	-5.6%	-2.1	6.2%	11.7µM*	3.4
Cc1cc(=O)n2nc(N3CCCC(C(=O)NC4CCCCC4C)C3)sc2n1 (stereo not drawn)	-9.8%	7.7%	7.9	3.6%	-8.6%	1.9
CC(=O)/C(=N\Nc1ccc(Cl)cc1)Sc1nnc(-c2ccccc2)n1-c1ccccc1	14.7µM*	-20.9%	-6.4	-0.1%	-22.2%	-12.1
S=C(NCc1ccccc1)NC1CCCCC1	22.6%	0.1%	9.7	-6.9%	-15.4%	1.4
CCCSc1nsc(NC(=O)c2cccnc2OCC)n1	-11.2%	-5.2%	10.6	-4.8%	0.0%	21.7
CC(C)(C)N1C(=O)c2ccc(C(=O)Nc3ccc(O)cc3)cc2C1=O	i	10.7%	23.3*	4.4%	26.4%	45.6*
CCCC(=O)NC(=S)Nc1cccc(C(C)=O)c1	20.1%	1.9%	12.8	-4.8%	30.2%	10.6
CCCCCCCCCCCCCCCC[n+]1cccc(C(=O)N(CC)CC)c1	2.62µM*	9.1%	-0.9	-31.1%	5.22µM*	-12.6
O=[N+]([O-])c1cccc(/C=N/Nc2ccccn2)c1	u	-0.8%	15.9	x	144.6%	65.2*
CCN(CCCNC(=O)CC(C(=O)N1CCc2ccccc21)n1ccnc1)c1cccc(C)c1 (stereo not drawn)	u	-3.7%	-2.1	-5.4%	10.4µM*	-9.2
COc1ccc(C)cc1NC(=O)NNC(=O)C(C)Oc1ccc(F)cc1Cl (stereo not drawn)	-21.6%	x	17.2	10.5%	u	33.6
SMILES	Pf growth 96h	FBPA Giardia inh	CHX counter	NS1 function inh	Pf growth 48h	Shiga inhibitor
CCc1ccc(NC(=O)C2CCCN2C(=O)NC2CCCCC2)cc1 (stereo not drawn)	8.6%	x	-1.4	-1.0%	0.0%	-4.4
Cc1ccc(CNC(=O)CCC(=O)Nc2nnc(C)s2)cc1	-14.4%	x	-3.3	3.4%	u	2.4
O=C(Nc1ccc2c(c1)OCCO2)C1CCCN1C(=O)Nc1ccccc1 (stereo not drawn)	30.2%	4.9%	-9.6	-1.7%	4.9%	-11.4
O=[N+]([O-])c1nn(-c2ccccc2)n(O)c1=NC1CCN(Cc2ccccc2)CC1	u	-10.3%	-2.1	2.6%	u	8.5
COc1cc(C2NC(=S)NC(O)(C(F)(F)F)C2C(=O)c2cccs2)cc(OC)c1O (stereo not drawn)	48.0%	-8.0%	40.5*	0.8%	57.9%	11.3*
O=C(NCCc1ccccn1)C1CCCN1S(=O)(=O)c1ccc(Cl)cc1 (stereo not drawn)	4.9%	3.2%	-1.4	9.9%	15.9%	8.2
CN1CCN(S(=O)(=O)c2cccc(C(=O)Nc3sccc3C(N)=O)c2)CC1	u	x	x	x	13.1µM*	x
CC(C)c1nnc(NC(=O)C2CCCO2)s1 (stereo not drawn)	13.5%	0.0%	13.3	4.8%	24.5%	0.8
CN1CCN(Cc2cc(COCc3ccccc3)c3cccnc3c2O)CC1	2.33µM*	-2.4%	17.0*	-99.9%	2.08µM*	10.6
O=C(O)CN1C(=O)NC2(CCCc3ccccc32)C1=O (stereo not drawn)	24.0%	-4.3%	10.1	2.3%	29.4%	15.1
COC(=O)C1C(c2ccccc2)C(C(=O)OCc2ccco2)C1c1ccccc1 (stereo not drawn)	-4.3%	-0.9%	72.1*	-35.6%	10.4µM*	124.6*
CCCCC(CC)C(=O)NCCCN1CCN(CCCNC(=O)C(CC)CCCC)CC1 (stereo not drawn)	-1.9%	1.0%	-2.0	10.6%	5.86µM*	-2.0
CCOc1ccc2nc(NC(=O)CS(=O)(=O)c3ccccc3)sc2c1	5.22µM*	-3.5%	25.8*	-17.6%	39.2%	+
Cn1c(N2CCOCC2)c(/C=N/OC(=O)c2cccnc2Cl)c2ccccc21	3.3%	-23.8%	6.1	-3.3%	u	18.0
COc1ccc(-n2nnnc2SCC(=O)Nc2cc(OC)c([N+](=O)[O-])cc2C)cc1	2.94µM*	2.6%	-1.1	1.4%	u	-4.5
COc1ccc(-c2cc3ccccc3cn2)cc1	313.7%	x	x	x	159.7%	x
Cc1csc(NC(=O)CCC(=O)c2cccs2)n1	u	-9.7%	19.3*	x	u	140.6
CSCCC(C(=O)NCc1cccs1)N1C(=O)c2ccccc2C1=O (stereo not drawn)	9.2%	-3.5%	0.4	4.5%	x	-11.5
CC(C(=O)NN)c1ccc([N+](=O)[O-])cc1 (stereo not drawn)	30.6%	2.1%	-1.6	4.3%	3.7%	-11.8
COCCn1nnnc1C(C(C)C)N(Cc1ccccc1)Cc1cc2cc(OC)ccc2[nH]c1=O (stereo not drawn)	222.1%[5.75 µM]	-22.0%	7.5	-6.9%	8.28µM*	-6.6
Cc1ccc(OCC(=O)NC2CCS(=O)(=O)C2)c(C)c1 (stereo not drawn)	5.86µM*	x	5.4	0.1%	8.3%	-13.8
CC(C)Cc1ccc(/C=C/C(=O)NC2CC2)cc1	2.08µM*	5.5%	71.4*	-32.2%	u	112.4*
COc1ccccc1/C=C/C(=O)c1ccccc1	37.1%	-10.5%	54.6*	-72.8%	46.0%	68.6*

Bioassay records from PubChem.
